Measured values taken from PubChem BioAssay (NCATS).
Results filed as inconclusive are left out. Calls of active or inactive are those of the source. Calls follow the shape of the dose curve; as a rule, active = well fitted cell-killing curve with a large enough effect; inconclusive = small, poorly fitted or top-dose-only effect, or effect the other way; inactive = no such curve, though single readings can be large or run the other way.

Assay: Quantitative High-Throughput drug screen in 47 multiple myeloma cell lines against the NCATS MIPE library collection: KMM1_JCRB cell viability assay (AID 1918960); also: nearly all actives have a fitted effect of over 30% in size
Conditions: KMM1 myeloma viability, CellTiter-Glo ATP luminescence, 48 h; series mostly up to 45.8 µM; viability (% of DMSO): at the top concentration
Description: PI: Beverly A. Mock Ph.D.
Laboratory of Cancer Biology and Genetics,
Center for Cancer Research, National Cancer Institute,
National Institute of Health, Bethesda, Maryland
Drug resistance and disease progression are common in multiple myeloma (MM) patients, underscoring the need for new therapeutic combinations. […] We hypothesized that effective combinations would reduce MYC expression and enhance p16 activity. […] These preclinical data identify potentially useful drug combinations for evaluation in drug-resistant MM and reveal potential mechanisms of combined drug sensitivity.
Described herein is the primary MIPE qHTS used to cherrypick compounds. Validated compounds were then further tested for potential synergistic activiy.
[1] Peat TJ, Gaikwad SM, Dubois W, Gyabaah-Kessie N, Zhang S, Gorjifard S, Phyo Z, Andres M, Hughitt VK, Simpson RM, Miller MA, Girvin AT, Taylor A, Williams D, D'Antonio N, Zhang Y, Rajagopalan A, Flietner E, Wilson K, Zhang X, Shinn P, Klumpp-Thomas C, McKnight C, Itkin Z, Chen L, Kazandijian D, Zhang J, Michalowski AM, Simmons JK, Keats J, Thomas CJ, Mock BA. Drug combinations identified by high-throughput screening promote cell cycle transition and upregulate Smad pathways in myeloma. Cancer Lett. 2023 Aug 1;568:216284. doi: 10.1016/j.canlet.2023.216284. Epub 2023 Jun 24. PMID: 37356470; PMCID: PMC10408729.
SEQUENCE No. (e.g., 1, 2, 3, etc.); […] (e.g., Cells, Incubation, Reagent, etc.); VALUE and DESCRIPTION.
1; Cells; 5 uL; white, solid bottom 1536-well Greiner assay plate.
2; Compounds; 23 nL; Kalypsis pin tool (Wako USA) equipped with a 1536-well pin head to transfer to the assay plates.
3; Incubation; 48 hours; 37C incubation.
4; Reagent;5uL; CellTiter Glo (Promega).
5; Detector; 425V; Luminescence; Viewlux PerkinElmer.
NOTES (numbers refer to Sequence numbers above)
1. The cell-based screening methods employed in this study were like those previously published. Briefly, the corresponding myeloma cell lines were screened in 1,536-well plates with 500 cells, 5-uL per well for inhibition of cell viability (assessed by measuring ATP levels with CellTiterGlo).
2. NCATS MIPE 4.0 library of approved and investigational drugs were added using the Kalypsis pin tool. Wells treated with DMSO only for 100% viability and media only cells for 0% viability were used as controls.
3. The assay plates were covered and incubated for 48 hours in a 37C, 5% CO2 incubator with controlled humidity.
4. After 48 hours, CellTilter-GloTM luminescent substrate mix (Promega) reagent was added to the assay plate and plates we incubated for 5 min at room temperature.
5. Signal was measured as median relative luminescence units on a ViewLux (PerkinElmer) multiplate reader.
[1] Heske CM, Davis MI, Baumgart JT, Wilson K, Gormally MV, Chen L, Zhang X, Ceribelli M, Duveau DY, Guha R, Ferrer M, Arnaldez FI, Ji J, Tran HL, Zhang Y, Mendoza A, Helman LJ, Thomas CJ. Matrix Screen Identifies Synergistic Combination of PARP Inhibitors and Nicotinamide Phosphoribosyltransferase (NAMPT) Inhibitors in Ewing Sarcoma. Clin Cancer Res. 2017 Dec 1;23(23):7301-7311. doi: 10.1158/1078-0432.CCR-17-1121. Epub 2017 Sep 12. PMID: 28899971; PMCID: PMC6636827.
Potency is read from the fitted curve at half-maximal effect.

Structure (SMILES) | Potency | viability (% of DMSO)
Cc1cc(Nc2cc(N3CCN(C)CC3)nc(Sc3ccc(NC(=O)C4CC4)cc3)n2)n[nH]1 | 5900 nM (active) | –
O=C(O)CO.[NH2-].[NH2-].[Pt+2] | – | 131% (inactive)
COc1ccc2c(c1)CC[C@@H](CN(C)CC(=O)O)[C@H]2c1ccccc1 | 1320 nM (active) | –
CC1(C)CCC(c2ccc(Cl)cc2)=C(CN2CCN(c3ccc(C(=O)NS(=O)(=O)c4ccc(N[C@H](CCN5CCOCC5)CSc5ccccc5)c(S(=O)(=O)C(F)(F)F)c4)cc3)CC2)C1 | 1870 nM (active) | –
C1Cc2[nH]nc(-c3nn[nH]n3)c2C1 | – | 93.7% (inactive)
Nc1ncnc2c1c(-c1cnc3[nH]ccc3c1)nn2C1CCCC1 | 66.2 nM (active) | –
CC(C)Nc1cc(C(F)(F)F)cc2nc(NC(=O)c3cccnc3)nn12 | – | 82.7% (inactive)
O=C(C=Cc1c(C(=O)O)[nH]c2cc(Cl)cc(Cl)c12)Nc1ccccc1 | – | 87.4% (inactive)
Cc1cc(Nc2ncnc3ccc(-c4ccc(CNCCS(C)(=O)=O)o4)cc23)ccc1Oc1ccn2ncnc2c1 | 1180 nM (active) | –
CC(C)c1cc(-c2n[nH]c(=O)n2-c2ccc3c(ccn3C)c2)c(O)cc1O | 37.2 nM (active) | –
O=C(c1cncc(Br)c1)N1CCC(N2CCCC2)CC1 | – | 101% (inactive)
CCC(=C(c1ccccc1)c1ccc(OCCN(C)C)cc1)c1ccccc1 | 18700 nM (active) | –
C=C1C(=CC=C2CCC[C@]3(C)[C@@H]([C@H](C)C=C[C@H](C)C(C)C)CC[C@@H]23)C[C@@H](O)C[C@@H]1O | 469 nM (active) | –
Cn1c2ccccc2c2c3c(c4c5ccccc5n(CCC#N)c4c21)CNC3=O | 935 nM (active) | –
COc1cc(Nc2ncc(F)c(Nc3ccc4c(n3)N(COP(=O)(O)O)C(=O)C(C)(C)O4)n2)cc(OC)c1OC | 1180 nM (active) | –
Cc1cnc(Nc2ccc(F)cc2Cl)nc1-c1c[nH]c(C(=O)N[C@H](CO)c2cccc(Cl)c2)c1 | 7430 nM (active) | –
Cn1c(CNc2ccc(C(=N)N)cc2)nc2cc(C(=O)N(CCC(=O)O)c3ccccn3)ccc21 | – | 91.6% [at 23.2 µM] (inactive)
CNC(=O)CN1CCC(Oc2cc3c(Nc4cccc(Cl)c4F)ncnc3cc2OC)CC1 | 14.8 nM (active) | –
O=C(NC1CCNCC1)c1[nH]ncc1NC(=O)c1c(Cl)cccc1Cl | 590 nM (active) | –
O=C(c1ccc(Nc2nccc(-c3cc4ccccc4s3)n2)cc1)N1CCC(N2CCCC2)CC1 | 5900 nM (active) | –

Structure (SMILES) | Potency | viability (% of DMSO)
CC(C)c1ccc(Cn2ccc3c4c(N)nc(NC5CC5)nc4ccc32)cc1 | 2350 nM (active) | –
COc1cc2ncn(-c3cc(OCc4ccccc4C(F)(F)F)c(C(N)=O)s3)c2cc1OC | 469 nM (active) | –
Cc1c(NC(=O)OC[C@@H]2COCCN2)cn2ncnc(Nc3ccc4c(cnn4Cc4cccc(F)c4)c3)c12 | 14800 nM (active) | –
Cc1cnc(-c2cnc(NCCNc3ccc(C#N)cn3)nc2-c2ccc(Cl)cc2Cl)[nH]1 | – | 76.4% (inactive)
Nc1nccc(Oc2ccc(NC(=O)c3c[nH]cc(-c4ccc(F)cc4)c3=O)cc2F)c1Cl | 2960 nM (active) | –
CCOc1ccccc1OCCNC(C)Cc1ccc(OC)c(S(N)(=O)=O)c1 (stereo not given) | – | 101% (inactive)
NC(=O)c1c(OCc2c(F)cc(Br)cc2F)nsc1NC(=O)NCCCCN1CCCC1 | – | 116% (inactive)
CC(C)C[C@H](NC(=O)CNC(=O)c1cc(Cl)ccc1Cl)B(O)O | 66.2 nM (active) | –
c1nc2nc(Nc3ccc(N4CCOCC4)cc3)nc(NC3CCCCC3)c2[nH]1 | 4690 nM (active) | –
O=C(O)c1ccc2c(c1)nc(Nc1cccc(Cl)c1)c1ccncc12 | 4690 nM (active) | –
CN1CCN(c2ccc3nc(-c4c(N)c5c(F)cccc5[nH]c4=O)[nH]c3c2)CC1 | 16600 nM (active) | –
Cc1c(Cn2c(C)nc3c(C(=O)O)cc(N4CCOCC4)cc32)cccc1C(F)(F)F | 20900 nM (active) | –
C[C@]1(CO)CN(c2cc(C(=O)Nc3ccc4c(c3)-c3c(c(C(N)=O)nn3-c3ccc(F)cc3)CC4)c(Cl)cn2)C[C@@]1(C)CO | 209 nM (active) | –
Nc1cc(C(F)(F)F)c(-c2cc(N3CCOCC3)nc(N3CCOCC3)n2)cn1 | 372 nM (active) | –
CC(C)(O)c1cc2nc(-c3cnc(N)nc3)nc(N3CCOCC3)c2s1 | 33.2 nM (active) | –
COc1ccc(CC2c3cc(OC)c(OC)cc3CC[N+]2(C)CCC(=O)OCCCCCOC(=O)CC[N+]2(C)CCc3cc(OC)c(OC)cc3C2Cc2ccc(OC)c(OC)c2)cc1OC (stereo not given) | – | 84% [at 5.15 µM] (inactive)
COc1ccc(F)c(F)c1C(=O)c1cnc(NC2CCN(S(C)(=O)=O)CC2)nc1N | 1870 nM (active) | –
CC[C@@]1(O)C(=O)OCc2c1cc1n(c2=O)Cc2cc3cc(O)ccc3nc2-1 | 148 nM (active) | –
Cn1c2cc(S(C)=O)sc2c2cnn(Cc3cccc(N)c3)c(=O)c21 (stereo not given) | – | 102% (inactive)
Cc1cc(N2CCOCC2)cc2[nH]c(-c3c(NC[C@@H](O)c4cccc(Cl)c4)cc[nH]c3=O)nc12 | 52.6 nM (active) | –
